Source: PubChem BioAssay (EPA / NIEHS)
Records with an inconclusive call do not appear. Activity calls are given as the source filed them. Rule for the calls, unless noted: active = hit-call score of the fitted dose curve at least 0.9, where 1 is the maximum; inactive = score below 0.9.

Key:
[1] = BSK_LPS_PGE2: BioMAP Diversity Plus: LPS Assay for Prostaglandin E2 (PGE2) Biomarker Activity (AID 2283082); conditions: primary human HUVEC with PBMC; actives raise or lower the signal
Procedure, shortened: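 Endpoint derived from bidirectional curve fitting versus DMSO of ELISA-measured PGE2 in LPS-stimulated human primary vascular co-culture (HUVEC with PBMC) harvested at 24 h.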

[2] = read-out: Macrophage colony-stimulating factor (MCSF), CSF1 (gene 1435); assay: BSK_LPS_MCSF: BioMAP Diversity Plus: LPS Assay for Macrophage colony-stimulating factor (MCSF) Biomarker Activity (AID 2283083); conditions: primary human HUVEC with PBMC; actives raise or lower the signal
Procedure, shortened: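 HUVEC–PBMC co-culture, M-CSF measured by ELISA 24 h after chemical dosing. Fitted in both directions relative to DMSO as negative control; overt cytotoxicity assessed by SRB total-protein staining in parallel cultures.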

[3] = read-out: Tissue Factor, F3 (gene 2152); assay: BSK_LPS_TissueFactor: BioMAP Diversity Plus: LPS Assay for Tissue Factor Biomarker Activity (AID 2283084); conditions: primary human HUVEC with PBMC; actives raise or lower the signal
Procedure, shortened: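 Human umbilical vein endothelial cells co-cultured with PBMC were dosed with compound. Cell-surface CD142 was measured by ELISA 24 h later. Activity was fitted bidirectionally against DMSO, with SRB total-protein staining in parallel cultures for cytotoxicity.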

[4] = read-out: Tumor necrosis factor (Homo sapiens) (UniProt P01375); assay: BSK_LPS_TNFa: BioMAP Diversity Plus: LPS Assay for Tumour Necrosis Factor alpha (TNFa) Biomarker Activity (AID 2283085); conditions: primary human HUVEC with PBMC; actives raise or lower the signal
Procedure, shortened: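 Primary human vascular co-culture of HUVEC and PBMC; TNFa ELISA 24 h after treatment, analysed as increase or decrease relative to DMSO control.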

[5] = read-out: Vascular cell adhesion molecule 1 (VCAM1), VCAM1 (gene 7412); assay: BSK_LPS_VCAM1: BioMAP Diversity Plus: LPS Assay for Vascular cell adhesion molecule 1 (VCAM1) Biomarker Activity (AID 2283086); conditions: primary human HUVEC with PBMC; actives raise or lower the signal
Procedure, shortened: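 Primary human vascular co-culture (umbilical vein endothelium plus PBMC) stimulated with LPS received chemical; 24 h later VCAM-1 was read by ELISA. Overt cytotoxicity was assessed by sulforhodamine B staining of parallel cultures at the same time point.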

CD38, CD38 (gene 952) = assay: BSK_SAg_CD38: BioMAP Diversity Plus: SAg Assay for CD38 Biomarker Activity (AID 2283087); conditions: primary human HUVEC with PBMC; actives raise or lower the signal
Procedure, shortened: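 Fluorescence ELISA of cell-surface CD38 served as the read-out, with either increase or decrease fitted against DMSO controls. Cells were a human umbilical vein endothelium plus PBMC co-culture under SEB/TSST-1 stimulation, measured 24 h after dosing.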

CD40, CD40 (gene 958) = assay: BSK_SAg_CD40: BioMAP Diversity Plus: SAg Assay for CD40 Biomarker Activity (AID 2283088); conditions: primary human HUVEC with PBMC; actives raise or lower the signal
Procedure, shortened: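 HUVEC plus PBMC co-culture, superantigen-activated, with CD40 read by ELISA 24 h after dosing. Curves fitted in both directions against DMSO. Overt cytotoxicity checked by parallel SRB total-protein staining.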

[6] = read-out: Monocyte Chemoattractant Protein-1 (MCP1), CCL2 (gene 6347); assay: BSK_SAg_MCP1: BioMAP Diversity Plus: SAg Assay for Monocyte Chemoattractant Protein-1 (MCP1) Biomarker Activity (AID 2283090); conditions: primary human HUVEC with PBMC; actives raise or lower the signal
Procedure, shortened: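 MCP-1 levels in the endothelial–PBMC SAg co-culture were quantified by ELISA at 24 h post-dosing; both increases and decreases versus DMSO scored. Cytotoxicity monitored by SRB total protein in parallel cultures.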

[7] = read-out: E-selectin (Homo sapiens) (UniProt P16581); assay: BSK_SAg_Eselectin: BioMAP Diversity Plus: SAg Assay for Eselectin Biomarker Activity (AID 2283091); conditions: primary human HUVEC with PBMC; actives raise or lower the signal
Procedure, shortened: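 Human umbilical vein endothelial cells co-cultured with peripheral blood mononuclear cells, SAg system. E-selectin is measured by ELISA 24 h after dosing and fitted bidirectionally against DMSO. Cytotoxicity is checked by SRB staining of parallel cultures.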

[8] = read-out: Monokine induced gamma interferon (MIG), CXCL9 (gene 4283); assay: BSK_SAg_MIG: BioMAP Diversity Plus: SAg Assay for Monokine induced gamma interferon (MIG) Biomarker Activity (AID 2283092); conditions: primary human HUVEC with PBMC; actives raise or lower the signal
Procedure, shortened: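 Endothelial cells and PBMC were co-cultured, exposed to test chemicals, and sampled 24 h later. MIG was measured by ELISA, and responses were fitted in both directions relative to DMSO.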

[9] = BSK_SAg_PBMCCytotoxicity: PBMC Cytotoxicity Assessment in the BioMAP Diversity Plus: SAg Assay (AID 2283093); conditions: primary human HUVEC with PBMC;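 note: PBMC viability measured as Alamar Blue reduction fluorescence at 546/580 nm; fitted both ways against DMSO so a hit may be loss or gain of signal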;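 for AC50: PBMC superantigen activated with SEB plus TSST-1 one hour after compound addition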
Procedure, shortened: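 HUVEC/PBMC co-culture; PBMC exposed to chemical 1 h before SEB and TSST-1 activation (20 ng/mL each), incubated 90 h, then Alamar Blue 6 h, fluorescence 546/580 nm. Bidirectional fit versus DMSO baseline.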

[10] = read-out: Interleukin-8 (IL8), CXCL8 (gene 3576); assay: BSK_SAg_IL8: BioMAP Diversity Plus: SAg Assay for Interleukin-8 (IL8) Biomarker Activity (AID 2283094); conditions: primary human HUVEC with PBMC; actives raise or lower the signal
Procedure, shortened: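 In this co-culture of human umbilical vein endothelium with peripheral blood mononuclear cells, IL-8 is assayed by ELISA at 24 h. DMSO serves as baseline for bidirectional curve fitting.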

[11] = BSK_SAg_Proliferation: Cell Proliferation Assessment in the BioMAP Diversity Plus: SAg Assay (AID 2283095); conditions: primary human HUVEC with PBMC;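 note: relative cell number as total protein by SRB absorbance in sub-confluent culture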
Procedure, shortened: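 Readout is SRB-stained protein (560 nm) in a primary human HUVEC and PBMC co-culture; sub-confluent cultures are read at 96 h. Activity is fitted bidirectionally using DMSO as baseline.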

[12] = BSK_SAg_SRB: Viability Assessment in the BioMAP Diversity Plus: SAg Assay (AID 2283096); conditions: primary human HUVEC with PBMC;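 note: cells read one day after compound addition; hits may be either gain or loss of signal compared with DMSO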
Procedure, shortened: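 Human umbilical vein endothelial cells co-cultured with PBMC, read 24 h after compound dosing. Total protein measured by sulforhodamine B staining (0.1% SRB after 10% TCA fixation, absorbance 560 nm); bidirectional fit versus DMSO baseline.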

[13] = target: human CYP1A1, CYP1A1 (gene 1543) (UniProt P04798); assay: NVS_ADME_hCYP1A1: NovaScreen (NVS) CYP450-related Enzyme Activity (ADME) Assay for human CYP1A1 (AID 2283100; active = hit-call score of the fitted dose curve at least 0.9, where 1 is the maximum)
human CYP1A1, CYP1A1 (gene 1543), sequence (P04798 whole entry, looked up): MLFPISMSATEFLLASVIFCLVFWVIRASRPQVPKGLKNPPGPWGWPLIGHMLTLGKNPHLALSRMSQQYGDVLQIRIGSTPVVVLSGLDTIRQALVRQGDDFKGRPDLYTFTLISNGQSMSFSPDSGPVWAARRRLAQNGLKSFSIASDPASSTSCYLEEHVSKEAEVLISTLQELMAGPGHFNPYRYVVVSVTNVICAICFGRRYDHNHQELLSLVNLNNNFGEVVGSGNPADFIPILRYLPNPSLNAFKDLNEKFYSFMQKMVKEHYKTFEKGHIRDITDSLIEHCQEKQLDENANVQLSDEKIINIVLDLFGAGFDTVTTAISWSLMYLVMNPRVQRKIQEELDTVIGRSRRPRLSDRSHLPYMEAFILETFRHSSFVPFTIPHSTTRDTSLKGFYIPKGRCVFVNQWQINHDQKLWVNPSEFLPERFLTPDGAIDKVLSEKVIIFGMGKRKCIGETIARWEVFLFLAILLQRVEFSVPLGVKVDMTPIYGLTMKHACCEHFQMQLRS
Procedure, shortened: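 Recombinant CYP1A1 with a fluorogenic substrate, cell-free, read 1 h after dosing; acetonitrile as negative control. Single-concentration screen at 10 uM in duplicate, then concentration-response up to 20 uM for chemicals meeting ~30% inhibition threshold.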

[14] = target: human CYP1A2, CYP1A2 (gene 1544) (UniProt P05177); assay: NVS_ADME_hCYP1A2: NovaScreen (NVS) CYP450-related Enzyme Activity (ADME) Assay for human CYP1A2 (AID 2283102; active = hit-call score of the fitted dose curve at least 0.9, where 1 is the maximum;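 note: potency for inhibition since loss of fluorescence marks reduced CYP1A2 activity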)
human CYP1A2, CYP1A2 (gene 1544), sequence (P05177 whole entry, looked up): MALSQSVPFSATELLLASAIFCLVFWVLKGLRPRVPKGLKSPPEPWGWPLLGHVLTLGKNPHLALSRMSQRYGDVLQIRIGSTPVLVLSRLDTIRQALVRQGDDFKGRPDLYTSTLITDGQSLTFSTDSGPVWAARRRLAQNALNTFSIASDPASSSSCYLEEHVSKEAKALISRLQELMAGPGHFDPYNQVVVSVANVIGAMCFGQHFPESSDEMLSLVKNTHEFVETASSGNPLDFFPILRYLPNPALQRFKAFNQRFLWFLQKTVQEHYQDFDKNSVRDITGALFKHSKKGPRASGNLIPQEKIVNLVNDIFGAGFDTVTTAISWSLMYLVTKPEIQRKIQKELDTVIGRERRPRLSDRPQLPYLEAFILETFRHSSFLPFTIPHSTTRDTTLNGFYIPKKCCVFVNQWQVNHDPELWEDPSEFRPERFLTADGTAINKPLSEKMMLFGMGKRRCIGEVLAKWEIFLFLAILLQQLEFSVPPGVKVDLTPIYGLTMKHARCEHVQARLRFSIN
Procedure, shortened: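 Recombinant human CYP1A2 from insect cells, cell-free, fluorogenic substrate; read 0.5 h after dosing with loss of fluorescence signal indicating inhibition. Primary screen in duplicate at 10 uM, acetonitrile as negative control.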

[15] = target: human CYP19A1, CYP19A1 (gene 1588) (UniProt P11511); assay: NVS_ADME_hCYP19A1: NovaScreen (NVS) CYP450-related Enzyme Activity (ADME) Assay for human CYP19A1 (AID 2283098; active = hit-call score of the fitted dose curve at least 0.9, where 1 is the maximum)
human CYP19A1, CYP19A1 (gene 1588), sequence (P11511 whole entry, looked up): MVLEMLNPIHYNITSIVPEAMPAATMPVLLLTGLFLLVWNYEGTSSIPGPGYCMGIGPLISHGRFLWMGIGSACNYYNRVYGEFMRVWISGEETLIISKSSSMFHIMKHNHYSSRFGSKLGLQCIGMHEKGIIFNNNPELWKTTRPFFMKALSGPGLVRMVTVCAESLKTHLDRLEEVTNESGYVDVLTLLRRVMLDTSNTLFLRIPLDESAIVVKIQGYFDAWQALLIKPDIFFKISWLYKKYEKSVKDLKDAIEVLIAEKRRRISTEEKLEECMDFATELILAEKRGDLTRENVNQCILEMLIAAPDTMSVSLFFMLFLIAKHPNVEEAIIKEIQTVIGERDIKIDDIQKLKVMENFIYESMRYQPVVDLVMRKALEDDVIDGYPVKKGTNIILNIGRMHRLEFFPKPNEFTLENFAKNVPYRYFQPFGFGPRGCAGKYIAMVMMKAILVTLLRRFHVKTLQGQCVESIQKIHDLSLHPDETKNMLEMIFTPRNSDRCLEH
Procedure, shortened: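 Recombinant enzyme in a cell-free format, read 0.5 h after dosing by fluorescence from a fluorogenic substrate. Loss of signal was fitted against acetonitrile as baseline. Primary screen in duplicate at 10 uM, actives then tested in concentration series.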

E-selectin (Homo sapiens), sequence (P16581 whole entry, looked up): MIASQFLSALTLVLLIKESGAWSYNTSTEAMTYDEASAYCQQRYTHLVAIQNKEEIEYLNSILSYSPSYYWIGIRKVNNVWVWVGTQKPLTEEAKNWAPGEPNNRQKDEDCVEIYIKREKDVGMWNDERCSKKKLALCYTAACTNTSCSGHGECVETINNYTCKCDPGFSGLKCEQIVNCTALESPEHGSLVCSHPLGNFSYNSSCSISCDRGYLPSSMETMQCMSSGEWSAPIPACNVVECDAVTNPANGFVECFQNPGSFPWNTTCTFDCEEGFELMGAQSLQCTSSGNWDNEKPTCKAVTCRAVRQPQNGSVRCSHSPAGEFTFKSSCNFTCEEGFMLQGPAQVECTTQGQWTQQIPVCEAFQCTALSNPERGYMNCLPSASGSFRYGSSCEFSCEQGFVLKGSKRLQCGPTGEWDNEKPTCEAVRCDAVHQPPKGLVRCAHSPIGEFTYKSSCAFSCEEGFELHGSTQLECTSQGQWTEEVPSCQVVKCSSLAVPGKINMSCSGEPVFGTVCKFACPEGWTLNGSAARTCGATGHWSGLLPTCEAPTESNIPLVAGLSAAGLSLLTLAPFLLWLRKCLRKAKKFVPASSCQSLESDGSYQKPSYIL
Tumor necrosis factor (Homo sapiens), sequence (P01375 whole entry, looked up): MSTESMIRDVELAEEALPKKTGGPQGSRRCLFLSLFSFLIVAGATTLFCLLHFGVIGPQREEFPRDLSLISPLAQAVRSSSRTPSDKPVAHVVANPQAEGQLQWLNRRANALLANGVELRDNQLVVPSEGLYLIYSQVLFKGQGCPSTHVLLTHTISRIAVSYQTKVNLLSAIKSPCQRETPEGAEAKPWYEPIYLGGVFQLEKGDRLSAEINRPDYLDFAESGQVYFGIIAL

CCCCCCCCCCCCN1CCCC1=O
outcome [1]: inactive | AC50 [2]: 32.6 µM (active) | outcome [3]: inactive | outcome [4]: inactive | AC50 [5]: 34.1 µM (active) | AC50 (CD38, CD38 (gene 952)): 31.3 µM (active) | AC50 (CD40, CD40 (gene 958)): 30.9 µM (active) | AC50 [6]: 29.6 µM (active) | AC50 [7]: 30.3 µM (active) | AC50 [8]: 36.8 µM (active) | AC50 [9]: 33 µM (active) | AC50 [10]: 20 µM (active) | AC50 [11]: 36.3 µM (active) | AC50 [12]: 30.9 µM (active)

O=C(OCCOCCOC(=O)c1ccccc1)c1ccccc1
outcome [1]: inactive | outcome [2]: inactive | outcome [3]: inactive | AC50 [4]: 3.97 µM (active) | outcome [5]: inactive | outcome (CD38, CD38 (gene 952)): inactive | outcome (CD40, CD40 (gene 958)): inactive | outcome [6]: inactive | outcome [7]: inactive | outcome [8]: inactive | outcome [9]: inactive | outcome [10]: inactive | outcome [11]: inactive | outcome [12]: inactive | outcome [13]: inactive | AC50 [14]: 1.71 µM (active)

COCC(C)OCC(C)O (stereo not given)
outcome [1]: inactive | outcome [2]: inactive | outcome [3]: inactive | outcome [4]: inactive | outcome [5]: inactive | outcome (CD38, CD38 (gene 952)): inactive | outcome (CD40, CD40 (gene 958)): inactive | outcome [6]: inactive | outcome [7]: inactive | outcome [8]: inactive | outcome [9]: inactive | outcome [10]: inactive | outcome [11]: inactive | outcome [12]: inactive | outcome [15]: inactive
